Data on 17 compounds can be found in publication PMC5540273 (PLoS ONE, 2017).

Several values for one entry are separate records, joined by “and”; a condition that tells them apart may be missing. Equal entries are not always repeated. Where two headings read alike, the source gives them in different places.

Test systems include MST4; MTOR; MUSK; MYLK2; MYLK4; MYLK; MYO3A; MYO3B.
Settings in all cases: n = 1
The test system of another test is T1, MST2.
T1 construct: gene STK3

The next test has as its system T2, MST3.
T2 construct: gene STK24

Where [1] appears, read: concentration: 1 μM, replicates: in singlicate.
Where [2] appears, read: concentration: 1 μM,replicates: in singlicate, 1 µM.
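Also: KINOMEscan kinase panel screen.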

Regarding `CC(C)(C)c1ccc(C(=O)Nc2cn3cc(-c4cccnc4)ccc3n2)cc1`, the “%Inh” value was 42% with MST2 (setting [1]); 38% in the test on MST3 (setting [1]); 0% in the test on MST4 (setting [1]); 11% in the test with MTOR (setting [1]); 17% in the test with MUSK (setting [1]); 53% in the test on MYLK2 (setting [1]). Further, the “%Inh” value with MYLK4 (setting [1]) came to 11%; with MYLK (setting [1]), 28%; in the test with MYO3A (setting [1]) it was 8%; in the test on MYO3B (setting [1]), 22%.

Turning to `COc1cccc(-c2cc(-c3c[nH]nc3-c3ccccn3)ccn2)c1` [GW680338], the “%Inh” value in the test with MST2 (setting [1]) turned out to be 0%; with MST3 (setting [1]), 0%; with MST4 (setting [1]) it was 30%; in the test on MTOR (setting [1]), 33%; in the test on MUSK (setting [1]) it was 0%; in the test with MYLK2 (setting [1]), 0%. In addition, the “%Inh” value in the test on MYLK4 (setting [1]) worked out at 9%; in the test on MYLK (setting [1]), 0%; with MYO3A (setting [1]) it was 8%; in the test on MYO3B (setting [1]) it was 3%.

Take `Cc1ccc(NC(=O)Nc2cccc(C(F)(F)F)c2)cc1` [GSK955403]: the “%Inh” value in the test on MST2 (1 µM) is listed as 57%; in the test on MST3 (1 µM) it was 16%; in the test with MST4 (1 µM) it was 0%; with MTOR (1 µM), 0%; in the test on MUSK (1 µM), 0%; with MYLK2 (1 µM), 22%. Also, the “%Inh” value is 0% in the test with MYLK4 (1 µM), 32% in the test with MYLK (1 µM), 9% in the test on MYO3A (1 µM) and 0% with MYO3B (1 µM).

On to `Cc1cccc(-c2nc(Nc3ccc4[nH]ncc4c3)c3ccccc3n2)n1` [GW857175], for which the “%Inh” value in the test with MST2 (setting [1]) turned out to be 0%; with MST3 (setting [1]), 10%; in the test with MST4 (setting [1]), 27%; in the test with MTOR (setting [1]), 0%; with MUSK (setting [1]) it was 0%; in the test with MYLK2 (setting [1]) it was 7%. In addition, the “%Inh” value in the test with MYLK4 (setting [1]) is given as 32%; in the test on MYLK (setting [1]), 32%; in the test with MYO3A (setting [1]), 0%; in the test with MYO3B (setting [1]) it was 0%.

Take `CC(=O)Nc1nc2cnc(Nc3cc(NC(=O)c4cccc(CCC#N)c4)ccc3C)nc2s1`: the “%Inh” value in the test with MST2 (setting [1]) was 27%; in the test on MST3 (setting [1]), 3%; in the test on MST4 (setting [1]), 0%; in the test with MTOR (setting [1]) it was 0%; with MUSK (setting [1]) it was 0%; in the test with MYLK2 (setting [1]), 0%. In addition, the “%Inh” value in the test with MYLK4 (setting [1]) came out at 6%; in the test with MYLK (setting [1]), 27%; in the test on MYO3A (setting [1]), 13%; in the test with MYO3B (setting [1]), 0%.

Consider `Cc1cccc(-c2nc(-c3ccc(S(C)(=O)=O)cc3)sc2-c2ccnc(NCCc3ccccc3)c2)c1`, for which the “%Inh” value in the test with MST2 (setting [1]) is 4%; in the test on MST3 (setting [1]), 0%; with MST4 (setting [1]), 32%; in the test with MTOR (setting [1]) it was 0%; in the test with MUSK (setting [1]), 0%; with MYLK2 (setting [1]), 14%. Also, the “%Inh” value came to 12% in the test on MYLK4 (setting [1]), 0% in the test with MYLK (setting [1]), 10% with MYO3A (setting [1]) and 0% with MYO3B (setting [1]).

In the case of `COc1cc2ncnc(Nc3ccc4nc(-c5ccccc5)[nH]c4c3)c2cc1OC.Cl` [GW282450], the “%Inh” value in the test with MST2 (setting [1]) is given as 0%; in the test with MST3 (setting [1]), 0%; in the test on MST4 (setting [1]) it was 0%; in the test with MTOR (setting [1]) it was 16%; in the test with MUSK (setting [1]), 10%; in the test on MYLK2 (setting [1]), 0%. For the same compound, the “%Inh” value with MYLK4 (setting [1]) is recorded as 8%; in the test on MYLK (setting [1]) it was 29%; in the test on MYO3A (setting [1]), 21%; in the test on MYO3B (setting [1]) it was 0%.

Consider `CS(=O)(=O)c1ccc(-c2c(-c3ncn[nH]3)sc(N3CCOCC3)c2C#N)cc1`, for which the “%Inh” value was determined as 13% in the test on MST2 (setting [1]); 100% with MST3 (setting [1]); 0% in the test with MST4 (setting [1]); 74% in the test on MTOR (setting [1]); 2% with MUSK (setting [1]); 12% with MYLK2 (setting [1]). For the same compound, the “%Inh” value was determined as 29% with MYLK4 (setting [1]), 9% in the test on MYLK (setting [1]), 4% in the test with MYO3A (setting [1]) and 4% in the test with MYO3B (setting [1]).

Turning to `Cl.c1ccc(-c2n[nH]cc2-c2ccnc(-c3ccc(CN4CCOCC4)cc3)c2)nc1` [GW776245], the “%Inh” value with MST2 (setting [1]) came to 0%; in the test with MST3 (setting [1]), 0%; in the test on MST4 (setting [1]), 0%; in the test with MTOR (setting [1]), 42%; with MUSK (setting [1]), 1%; with MYLK2 (setting [1]) it was 10%. Further, the “%Inh” value in the test on MYLK4 (setting [1]) is on record as 0%; in the test on MYLK (setting [1]), 2%; in the test on MYO3A (setting [1]) it was 0%; in the test on MYO3B (setting [1]), 1%.

Take `Cc1ccc(-c2cc(-c3c[nH]nc3-c3ccccn3)ccn2)cc1` [GW684088]: the “%Inh” value in the test on MST2 (setting [1]) turned out to be 3%; with MST3 (setting [1]) it was 25%; with MST4 (setting [1]), 0%; in the test with MTOR (setting [1]), 22%; in the test with MUSK (setting [1]), 0%; in the test on MYLK2 (setting [1]), 39%. Besides, the “%Inh” value is given as 13% with MYLK4 (setting [1]), 18% in the test with MYLK (setting [1]), 46% in the test with MYO3A (setting [1]) and 5% in the test with MYO3B (setting [1]).

With `CCn1c(-c2ccccn2)nc2cnccc21` [SB-736398], the “%Inh” value is on record as 0% with MST2 (setting [1]); 0% in the test on MST3 (setting [1]); 0% in the test with MST4 (setting [1]); 0% in the test with MTOR (setting [1]); 5% in the test with MUSK (setting [1]); 3% with MYLK2 (setting [1]). Also, the “%Inh” value amounted to 2% with MYLK4 (setting [1]), 0% in the test on MYLK (setting [1]), 18% in the test with MYO3A (setting [1]) and 0% in the test on MYO3B (setting [1]).

Take `CSc1nn2c(=O)cc(N3CCOCC3)nc2n1Cc1cccc(C(F)(F)F)c1C` [GSK2363608]: the “%Inh” value with MST2 (setting [2]) is 9% and 1%; with MST3 (setting [1]), 0%; with MST4 (setting [2]) it was 90.3% and 0%; with MTOR (setting [2]), 13% and 28%; in the test with MUSK (setting [2]), 12% and 4%; in the test on MYLK2 (setting [2]) it was 19% and 0%. The “%Inh” value with MYLK4 (setting [2]) is 17% and 0%; in the test with MYLK (setting [2]) it was 6% and 0%; with MYO3A (setting [2]), 21% and 0%; in the test with MYO3B (setting [2]), 0% and 14%.

In the case of `COc1cc(Nc2nccc(N3CCC(NC(=O)Nc4cc(C)ccc4C)C3)n2)cc(OC)c1OC` (centres unmarked) [GSK1379762], the “%Inh” value in the test with MST2 (setting [1]) is reported as 0%; in the test with MST3 (setting [1]), 6%; in the test on MST4 (setting [1]), 0%; in the test on MTOR (setting [1]), 10%; in the test with MUSK (setting [1]), 25%; in the test with MYLK2 (setting [1]), 6%. Moreover, the “%Inh” value is given as 0% in the test on MYLK4 (setting [1]), 12% with MYLK (setting [1]), 2% in the test with MYO3A (setting [1]) and 0% in the test on MYO3B (setting [1]).

On to `Cc1cccc(-c2cc(Nc3ccncc3)c3ccccc3n2)n1` [GSK223675], for which the “%Inh” value in the test on MST2 (setting [1]) is listed as 6%; in the test with MST3 (setting [1]) it was 5%; in the test on MST4 (setting [1]), 0%; with MTOR (setting [1]), 7%; in the test with MUSK (setting [1]), 1%; in the test with MYLK2 (setting [1]) it was 0%. In addition, the “%Inh” value in the test with MYLK4 (setting [1]) is recorded as 0%; with MYLK (setting [1]), 15%; in the test with MYO3A (setting [1]), 17%; in the test on MYO3B (setting [1]), 0%.

For the compound `Cc1ccccc1-n1cnc2c(N)ncnc21` [SKF-97510], the “%Inh” value was 15% in the test with MST2 (setting [1]); 18% in the test with MST3 (setting [1]); 0% in the test with MST4 (setting [1]); 0% in the test on MTOR (setting [1]); 0% in the test with MUSK (setting [1]); 0% in the test with MYLK2 (setting [1]). Moreover, the “%Inh” value in the test with MYLK4 (setting [1]) was determined as 0%; in the test with MYLK (setting [1]) it was 0%; with MYO3A (setting [1]), 0%; with MYO3B (setting [1]), 42%.

As for `COc1ccc(Nc2nccc(NCCNC(=O)Nc3ccccc3F)n2)cc1` [GSK1379901], the “%Inh” value stood at 0% in the test on MST2 (setting [1]); 0% in the test on MST3 (setting [1]); 0% in the test with MST4 (setting [1]); 22% with MTOR (setting [1]); 15% with MUSK (setting [1]); 0% with MYLK2 (setting [1]). The “%Inh” value in the test with MYLK4 (setting [1]) came to 0%; with MYLK (setting [1]), 15%; in the test on MYO3A (setting [1]), 12%; in the test with MYO3B (setting [1]), 0%.

Regarding `O=C(Nc1n[nH]c2nc(-c3nccs3)c(Br)cc12)C1CC1` [SB-742251], the “%Inh” value with MST2 (setting [1]) is 0%; with MST3 (setting [1]), 0%; with MST4 (setting [1]), 0%; in the test on MTOR (setting [1]), 16%; with MUSK (setting [1]), 0%; in the test with MYLK2 (setting [1]), 93.4%. Further, the “%Inh” value turned out to be 23% in the test on MYLK4 (setting [1]), 7% in the test on MYLK (setting [1]), 0% with MYO3A (setting [1]) and 0% in the test on MYO3B (setting [1]).
